Data on 8 compounds can be found in PubChem BioAssay (NCI).

Holding throughout (assay): NCI-60 one-dose screen, 48 h (100 = growth as untreated, 0 = no growth, -100 = all killed)
Assay [1] concerns NCI-H23 lung. The conditions noted are these: 10 µM unless noted.
Assay [2] concerns NCI-H226 lung. The conditions noted are these: 10 µM unless noted.
The test system of assay [3] is NCI-H322M lung. The conditions noted are these: 10 µM unless noted.
Assay [4] deals with HOP-62 NSCLC. The conditions noted are these: 10 µM unless noted.
The test system of assay [5] is NCI-H460 lung. The conditions noted are these: 10 µM unless noted.
Assay [6] concerns HOP-92 NSCLC. The conditions noted are these: 10 µM.
The subject of assay [7] is A549/ATCC NSCLC. The conditions noted are these: 10 µM unless noted.
The subject of assay [8] is 786-0 renal. The conditions noted are these: 10 µM unless noted.
The subject of assay [9] is COLO 205 colon. The conditions noted are these: 10 µM unless noted.
The test system of assay [10] is DU-145 prostate. The conditions noted are these: 10 µM unless noted.
For assay [11], the system named is K-562 leukemia. The conditions noted are these: 10 µM unless noted.
Assay [12] has as its system MALME-3M melanoma. The conditions noted are these: 10 µM unless noted.
Assay [13] relates to MDA-MB-231 breast. The conditions noted are these: 10 µM unless noted.
For assay [14], the system named is RXF 393 renal. The conditions noted are these: 10 µM unless noted.
The test system of assay [15] is SF-268 CNS. The conditions noted are these: 10 µM unless noted.
In assay [16] the test system is SF-295 CNS. The conditions noted are these: 10 µM unless noted.
For assay [17], the system named is SF-539 CNS. The conditions noted are these: 10 µM unless noted.
For assay [18], the system named is UACC-257 melanoma. The conditions noted are these: 10 µM unless noted.
Assay [19] concerns M14 melanoma. The conditions noted are these: 10 µM unless noted.
The subject of assay [20] is NCI-H522 lung. The conditions noted are these: 10 µM unless noted.

This is part of a sample that, as a whole, favours compounds with a hit. Of some 83,000 tested, about 20% had one in any assay.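 Treatment: one concentration, 48 hours, 96-well format. Scoring: percent growth, with anything below 10 considered active.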 Values without a mark were called inactive. Calls of active or inactive are those of the source.

Take `C[C@@H](Nc1ncnc2ccc(-c3cnc(Cl)c(NS(C)(=O)=O)c3)cc12)c1ccccc1`: the growth in assay [1] is 55.7%; in assay [2], 64.6%; in assay [3], 68.2%; in assay [4], 36.8%; in assay [5], 60.5%; in assay [6] it was -1.13% (active). Besides, the growth was 54.2% in assay [7]; 45.4% in [8]; 80.2% in assay [9]; 34.1% in assay [10]; 73.9% in [11]; 59.2% in [12]. For the same compound, the growth in assay [13] is 49%; in assay [14], -17.5% (active); in assay [15], 42.5%; in assay [16] it was 46%; in [17], 44.5%; in assay [18], 60.9%. Moreover, the growth in assay [19] is 69.1%.

`NC(=O)c1cccc(-n2ccc3cc(NC(=O)Nc4ccc(N5CCOCC5)c(C(F)(F)F)c4)ccc32)n1`: the growth in assay [1] is 12.3%; in [2], -3.89% (active); in assay [3], 15.8%; in assay [4], 1.56% (active); in assay [5], 0.481% (active); in assay [6], -16.5% (active). For the same compound, the growth in assay [7] was 10.5%; in assay [8], -41.8% (active); in assay [9], -48.3% (active); in assay [10] it was 13.2%; in [11], -22.9% (active); in assay [12], 12.3%. Also, the growth in assay [13] is 16%; in [14], -46.4% (active); in assay [15], 3.3% (active); in assay [16] it was -45.7% (active); in [17], -20.5% (active); in assay [18], 35.7%. For the same compound, the growth in assay [19] was 16.7%.

With `NC/C(=C/F)COc1ccc2nc(NCc3cccnc3)oc2c1`, the growth was 92.8% in assay [1]; 94.3% in [2]; 111% in assay [3]; 77% in assay [4]; 98.8% in assay [5]; 116% in assay [6]. Moreover, the growth in assay [7] was 95.3%; in [8], 92.5%; in assay [9], 111%; in assay [10] it was 95%; in assay [11] it was 109%; in assay [12], 108%. In addition, the growth in assay [13] is 96%; in [14], 66.9%; in assay [15], 93.2%; in [16], 99.9%; in [17], 91.9%; in assay [18] it was 95.9%. The growth in assay [19] was 103%.

Consider `N#Cc1c(-c2cccs2)cc(-c2cnccn2)nc1SCC(=O)c1ccc(F)cc1`, for which the growth was 90.6% in [1]; 89.3% in assay [2]; 97.8% in assay [3]; 76.4% in assay [4]; 103% in [5]; 76% in assay [6]. Besides, the growth in assay [7] was 86.6%; in assay [8], 88.6%; in assay [9] it was 105%; in assay [10], 79.5%; in assay [11], 87.2%; in assay [12], 101%. Further, the growth was 68.7% in assay [13]; 62.2% in [14]; 84.7% in assay [15]; 93.6% in [16]; 76.9% in assay [17]; 109% in assay [18]. For the same compound, the growth in assay [19] is 116%.

With `N/C(=N\C(N)=N\c1nc2ccccc2s1)c1ccc2ccccc2c1`, the growth in [1] was 53.2%; in [2] it was 62.7%; in assay [3], 96.8%; in assay [4] it was -28% (active); in assay [5], 68.1%; in assay [6], 88.6%. For the same compound, the growth in assay [7] was 9.92% (active); in assay [8] it was 87.9%; in [9], 109%; in assay [10] it was 69%; in [11] it was 69.3%; in assay [12], 91.3%. In addition, the growth is 67.9% in assay [13]; 91.8% in [14]; 78.9% in [15]; 74.6% in [16]; 102% in assay [17]; 109% in assay [18]. Besides, the growth in [19] is 97.5%.

For the compound `O=C1CCCc2nc(Nc3ccc(S(=O)(=O)Nc4ccc([N+](=O)[O-])cc4)cc3)ncc21`, the growth was 102% in assay [1]; 109% in [2]; 106% in [3]; 111% in [4]; 103% in assay [5]; 121% in assay [6]. Besides, the growth is 87.7% in assay [20]; 104% in assay [7]; 99.9% in assay [8]; 105% in assay [10]; 92.2% in assay [11]; 107% in [12]. In addition, the growth in [13] is 99.6%; in [14], 103%; in [15], 96.2%; in assay [16], 101%; in assay [17], 92.8%; in assay [18] it was 102%.

As to `C/C(=N\O)[C@H]1C[C@]23CC[C@]4(C)[C@H](CC[C@@H]5[C@@]6(C)CC/C(=N/O)C(C)(C)[C@@H]6CC[C@]54C)[C@H]2[C@H](C)C1(C)OC3`, the growth was 96.5% in [1]; 91.9% in assay [2]; 114% in assay [3]; 88.5% in assay [4]; 106% in assay [5]; 106% in assay [6]. Besides, the growth was 94.7% in [7]; 92.1% in assay [8]; 116% in assay [9]; 94.4% in assay [10]; 101% in assay [11]; 106% in assay [12]. For the same compound, the growth in assay [13] was 99%; in assay [14], 58.1%; in assay [15], 89.4%; in [16], 101%; in assay [17], 103%; in [18], 110%. Moreover, the growth in assay [19] is 105%.

Regarding `O=C(CSc1nnc(-c2ccc3nc(-c4ccccc4)[nH]c3c2)o1)Nc1ccc(C(=O)/C=C/c2ccccc2)cc1`, the growth is 100% in assay [1]; 106% in assay [2]; 102% in [3]; 104% in assay [4]; 113% in [5]; 149% in [6]. The growth is 93.4% in assay [20]; 106% in [7]; 102% in assay [8]; 107% in assay [10]; 112% in assay [11]; 94.5% in assay [12]. The growth is 105% in assay [13]; 114% in assay [14]; 109% in assay [15]; 109% in assay [16]; 96.8% in assay [17]; 103% in [18].
